Shown are actives, neighbours in structure and some others; about 2.4% of the full set was active somewhere.
POLK inh = qHTS for Inhibitors of Polymerase Kappa; DNA polymerase kappa (Homo sapiens), Q9UBT6; purified Pol kappa, fluorescent DNA synthesis assay, 10 min; Potency, µM (series often up to 107 µM), for inactives: at the top dose activity, negative = inhibition, actives largely listed as inhibitors; hit rate 0.53% among 400,000; also: potency is read from the fitted curve at half-maximal effect; % is scaled to controls: 0 for no effect and ±100 for the full control effect
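Enzyme at 10 nM met test compounds for 15 min at room temperature. Substrate addition (50 nM final) began the reaction, which was monitored by fluorescence at 0 and 10 min.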
POLI inh = qHTS for Inhibitors of Polymerase Iota; DNA polymerase iota (Homo sapiens), Q9UNA4; Pol iota fluorescent replication assay, 10 min; Potency, µM (top dose mostly 115 µM), for inactives: at the highest dose activity, negative = inhibition, most hits filed as inhibitors; hit rate 1% among 390,000; also: potency is read from the fitted curve at half-maximal effect
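Pol iota at 10 nM preincubated 15 min with compounds at room temperature; reaction started with fluorescent substrate, 50 nM final. Fluorescence read kinetically at 0 and 10 min; buffer-only wells as negative control.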
FEN1 inh-1 = qHTS Assay for the Inhibitors of Human Flap endonuclease 1 (FEN1); AID 588795, 2011; hit rate 0.35% among 390,000; P39748; Potency, µM (top dose mostly 114 µM), inactives show at the top dose activity change, negative = inhibition, usual class: inhibitors; Recombinant FEN1 flap cleavage, fluorescence, 15 min; also: potency is read from the fitted curve at half-maximal effect; % is scaled to controls: 0 for no effect and ±100 for the full control effect; nearly all actives have a fitted effect of over 65% in size
Target sequence (P39748 whole entry, looked up): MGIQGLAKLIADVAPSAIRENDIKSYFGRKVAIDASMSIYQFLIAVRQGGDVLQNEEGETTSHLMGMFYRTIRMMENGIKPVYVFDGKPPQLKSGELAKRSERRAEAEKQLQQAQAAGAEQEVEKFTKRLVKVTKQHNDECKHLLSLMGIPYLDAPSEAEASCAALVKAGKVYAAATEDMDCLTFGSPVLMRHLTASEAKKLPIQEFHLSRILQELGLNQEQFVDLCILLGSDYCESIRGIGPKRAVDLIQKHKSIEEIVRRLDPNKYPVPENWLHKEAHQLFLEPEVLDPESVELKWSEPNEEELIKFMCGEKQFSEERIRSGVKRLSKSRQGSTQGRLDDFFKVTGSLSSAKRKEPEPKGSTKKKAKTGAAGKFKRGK
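FEN1 at 10 nM preincubated with compounds 15 min at room temperature, then flap DNA substrate added at 50 nM final. Signal read at 0 and 15 min; concentration-response fitted with four-parameter Hill equation.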
WRN helicase inh-1 = qHTS for Inhibitors of WRN Helicase. Bifunctional 3'-5' exonuclease/ATP-dependent helicase WRN (Homo sapiens), Q14191. WRN helicase unwinding, fluorescent forked duplex, kinetic. Potency, µM (titrated, usually from 114 µM), without a hit: at the highest dose activity change, negative = inhibition, hits mostly inhibitors. hit rate 0.46% among 360,000; also: potency is read from the fitted curve at half-maximal effect; % is scaled to controls: 0 for no effect and ±100 for the full control effect; nearly all actives have a fitted effect of over 55% in size
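Enzyme (20 nM final) and test compound sit together 15 min at room temperature before substrate addition. Substrate is a single-forked duplex oligonucleotide (100 nM) labelled with fluorophore and quencher, with 2 mM ATP; helicase unwinding raises red fluorescence, read kinetically.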
Pol beta inh = qHTS Assay for Inhibitors of DNA Polymerase Beta. P06746. Pol beta primer extension/strand displacement, fluorescence kinetic. Potency, µM (top dose mostly 114 µM), for the others: at the top dose activity change, negative = inhibition, hits mostly inhibitors. hit rate 1.3% among 340,000. AID 485314, 2010; also: potency is read from the fitted curve at half-maximal effect; % is scaled to controls: 0 for no effect and ±100 for the full control effect
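Homogeneous kinetic assay of primer extension and strand displacement by 10 nM Pol beta, preincubated 15 min at room temperature with compound before 50 nM substrate (final) was added. Read at 0 and 10 min; four-parameter Hill fit.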
Pol eta inh-1 = qHTS for Inhibitors of Polymerase Eta | Potency, µM (highest dose often 114 µM), without a hit: top-dose activity change, negative = inhibition, most hits filed as inhibitors | AID 588591, 2011 | hit rate 1.2% among 390,000 | recombinant Pol eta, fluorescent DNA replication assay; also: potency is read from the fitted curve at half-maximal effect; % is scaled to controls: 0 for no effect and ±100 for the full control effect
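Fluorescent replication assay: 50 nM final substrate added after a 15 min room-temperature compound preincubation with 10 nM enzyme. Signal taken at 0 min and again at 10 min.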
GALK confirm = Confirmation Assay for Inhibitors of Human Galactokinase (GALK); shares compounds with Pol eta inh-1; purified GALK, Kinase-Glo ATP depletion luminescence; Potency, µM (highest dose often 115 µM), for the others: top-dose activity, negative = inhibition, most hits filed as inhibitors; hit rate 70% among 150
Redox cycling = Confirmatory Assay for Inhibitors of Human Galactokinase (GALK): Phenol-HRP redox assay counterscreen; shares compounds with Pol eta inh-1; AID 2035, 2009; hit rate 40% among 150; Potency, µM (highest dose often 115 µM), inactives show at the highest dose activity change, negative = H2O2 signal, hits mostly inhibitors; Phenol red-HRP H2O2 redox cycling, absorbance 600 nm
HEK293 viability = Secondary Assay for Inhibitors of Human Galactokinase (GALK): HEK-293 Cell Viability Assay; HEK-293 viability, ATP luminescence (CellTiter-Glo), 24/48 h; AID 2547, 2010; hit rate 10% among 170; shares compounds with Pol eta inh-1; Potency, µM (highest dose often 46.1 µM), for the others: at the top dose activity change, negative = cytotoxicity, actives largely listed as inhibitors; also: potency is read from the fitted curve at half-maximal effect; % is scaled to controls: 0 for no effect and ±100 for the full control effect
Pol eta inh-2 = qHTS for Inhibitors of Polymerase Eta: Confirmatory Assay for Cherry-picked Compounds; shares compounds with Pol eta inh-1; Pol eta primer extension, TAMRA/BHQ fluorescence, 10 min; Potency, µM, hits mostly inhibitors; hit rate 64% among 2,600; AID 720502, 2013; also: potency is read from the fitted curve at half-maximal effect
FEN1 inh-2 = qHTS Assay for the Inhibitors of FEN1: Confirmatory Assay for Cherry-picked Compounds; Potency, µM, hits mostly inhibitors; FEN1 flap cleavage, TAMRA/BHQ2 fluorogenic DNA substrate; shares compounds with FEN1 inh-1; hit rate 79% among 880; also: potency is read from the fitted curve at half-maximal effect; nearly all actives have a fitted effect of over 60% in size
WRN helicase inh-2 = qHTS for Inhibitors of WRN Helicase: Confirmatory Assay for Cherry-picked Compounds. shares compounds with WRN helicase inh-1. WRN helicase DNA unwinding, fluorescence kinetic. Potency, µM (titrated, usually from 57.1 µM), for the others: at the top dose activity, negative = inhibition, usual class: inhibitors. hit rate 63% among 610. AID 720497, 2013; also: potency is read from the fitted curve at half-maximal effect; nearly all actives have a fitted effect of over 65% in size
TO DNA binding = qHTS for Inhibitors of WRN Helicase: Thiazole Orange DNA Binding Counterscreen; hit rate 10% among 610; Potency, µM (doses to about 57.1 µM), for inactives: at the highest dose activity change, negative = inhibition, most hits filed as inhibitors; shares compounds with WRN helicase inh-1; thiazole orange DNA binding displacement, fluorescence; AID 720499, 2013;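 also: drop in dye fluorescence marks compound binding to DNA; potency is read from the fitted curve at half-maximal effect; % is scaled to controls: 0 for no effect and ±100 for the full control effect; nearly all actives have a fitted effect of over 60% in size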
BLM helicase inh = qHTS for Inhibitors of WRN Helicase: BLM Helicase Counterscreen for WRN Inhibitors. shares compounds with WRN helicase inh-1. Recombinant BLM helicase DNA unwinding, red fluorescence. Potency, µM (series often up to 57.1 µM), for the others: top-dose activity change, negative = inhibition, usual class: inhibitors. hit rate 60% among 610. AID 720503, 2013; also: potency is read from the fitted curve at half-maximal effect; nearly all actives have a fitted effect of over 60% in size
An asterisk follows results filed as active; ? = inconclusive; · = no result given; [ ] = another dose, or the depositor's remark. Calls follow the shape of the dose curve; as a rule, active = well fitted curve in the direction sought with a large enough effect; inconclusive = small, poorly fitted or top-dose-only effect, or another doubt; inactive = no such curve, though single readings can be large; an effect the other way counts as inactive or inconclusive.

SMILES	POLK inh	POLI inh	FEN1 inh-1	WRN helicase inh-1	Pol beta inh	Pol eta inh-1	Pol eta inh-2	WRN helicase inh-2	TO DNA binding	BLM helicase inh	others
Cc1ccc(-n2c(O)c(C=Nc3ccccc3-c3n[nH]c(=S)[nH]c3=O)c3ccccc3c2=O)cc1C	?	?	50µM*	79µM*	?	32µM*	?	·	·	·	FEN1 inh-2=67*
N#Cc1c(C(=O)c2cccs2)no[n+]1[O-]	·	·	·	·	·	·	?	22µM*	-8%	24µM*
CC[N+](CC)(CC)CCCCOc1ccc2c(c1)C(=O)c1cc(OCCCC[N+](CC)(CC)CC)ccc1-2	-27%	?	13µM*	50µM*	-102%	?	?	·	·	·	FEN1 inh-2=21*
CCOc1cc(/C=C2\C(=O)ON=C2c2ccccc2)cc(Br)c1O	0%	?	?	?	5%	?	·	?	-2%	?	GALK confirm=?;Redox cycling=0%;HEK293 viability=6%
CSCC[C@H](NC(=O)[C@H](CC(C)C)NC(=O)CNC(=O)[C@H](Cc1ccccc1)N(C)C(=O)[C@H](Cc1ccccc1)NC(=O)[C@H](CC(=O)O)NC(=O)[C@@H](N)CC(=O)O)C(N)=O	10%[60.1 µM]	·	·	·	·	·	·	·	·	·
CCN(CC)CCCNC(=O)c1cc2c(-c3cccc(OC)c3)nn(C)c2s1	-3%	-23%	?	54%	-27%	12%	·	·	·	·	FEN1 inh-2=?
CC(C)NC(=O)CCn1c(SCc2c(F)cccc2Cl)nc2c(sc3ccccc32)c1=O	-6%	21%	-2%	·	-29%	-4%	·	·	·	·
O=C(Nc1ccc(S(=O)(=O)O)cc1)c1ccc2c(c1)S(=O)(=O)c1ccccc1C2=O	-3%	8%	45µM*	-18%	·	28µM*	67*	·	·	·	FEN1 inh-2=76*
